Test results reported in PubChem BioAssay AID504329 (Southern Research Specialized Biocontainment Screening …, 2011).
Values joined by “and” are separate entries in the source; they are usually repeats but may differ in a detail not shown here. Equal entries are not always repeated. Screen size: about 340,000 compounds; about 1,000 (0.29%) were called active. These entries were drawn from the full list. Entries with a potency or affinity are not part of this list. Values without a mark were called inactive. No stated cut-off is given here; in the data, inconclusive means inhibition above about 27% without an active follow-up result; inactive means below that.

Experiment: NS1A inhibition, H1N1 influenza, cell based functional assay (AID 504329)
Conditions: percent inhibition, at 12.5 µM, hits give high values

| Structure (SMILES) | inhibition |
| --- | --- |
| Cc1cc(C)nc(NC(=NCc2ccc3c(c2)OCO3)NC(=O)Nc2ccccc2)n1 | 12.4% |
| O=S(=O)(NC1CCC(NS(=O)(=O)c2c(F)cccc2F)CC1)c1ccc2c(c1)OCCO2 (centres undefined) | 6.49% |
| Nc1nc(N)c(N=Nc2ccc(C(=O)O)cc2)c(N)n1 | 17.8% |
| O=C(O)c1ccc(N/N=C/c2ccnc3ccccc23)cc1 | 12.7% |
| CC(=NCCN1CCOCC1)c1c(O)n(-c2ccccc2C)c(=O)[nH]c1=O | 5.2% |
| COc1cc(Nc2ccc(S(=O)(=O)N3CCN(C)CC3)cc2[N+](=O)[O-])cc(OC)c1 | 18.2% |
| COc1ccc(Nc2ccc(S(=O)(=O)N3CCCCC3)cc2[N+](=O)[O-])cc1 | 21% |
| COc1ccc(Nc2ccc(S(=O)(=O)N3CCCCC3)cc2[N+](=O)[O-])cc1Cl | 21% |
| COc1ccccc1Nc1ccc(S(=O)(=O)N2CCCCC2)cc1[N+](=O)[O-] | 22.4% |
| CSCCC(NS(=O)(=O)c1cccc(C(F)(F)F)c1)C(=O)N(C)Cc1ccc2c(c1)OCCO2 (centres undefined) | -15.2% |
| C/C(=N\Nc1ccccc1)c1c(O)n(-c2ccccc2)c(=O)[nH]c1=O | -15.4% |
| N#C/C(=C\c1ccc([N+](=O)[O-])cc1)c1nc(C2CC2)cs1 | -3.47% |
| N#C/C(=C/c1ccccc1[N+](=O)[O-])c1nc(C2CC2)cs1 | 16.5% |
| CN(CC(=O)NC(=O)NC1CCCCC1)c1ccccc1 | -19.7% |
| CCCc1nnc(SCC(=O)Nc2cc(C)on2)n1CCOC | -2.31% |
| O=C(O)c1cc(S(=O)(=O)N2CCCCC2)sc1Cl | 0.17% |
| Cc1[nH]n(-c2ccccc2)c(=O)c1N=Nc1c(Cl)cccc1Cl | -0.23% |
| Nc1[nH]n(-c2ccccc2)c(=O)c1N=Nc1ccccc1 | 20.9% |
| Nc1[nH]n(-c2ccccc2)c(=O)c1N=Nc1ccc2c(c1)OCO2 | -20.9% |
| Cc1[nH]n(-c2ccccc2)c(=O)c1N=Nc1ccc2c(c1)OCO2 | 1.81% |

| Structure (SMILES) | inhibition |
| --- | --- |
| Cc1[nH]n(-c2ccccc2)c(=O)c1N=Nc1ccccc1 | -4.27% |
| Cc1[nH]n(-c2ccccc2)c(=O)c1N=Nc1ccc(Cl)cc1 | 1.98% |
| Cc1ccc(N=Nc2c(C)[nH]n(-c3ccccc3)c2=O)cc1Br | 2.46% |
| Cc1[nH]n(-c2ccccc2)c(=O)c1N=Nc1ccccc1O | 27.8% |
| Cc1noc(C)c1CSc1nnc2scc(-c3ccccc3)n12 | 0.06% |
| Cc1ccc(S(=O)(=O)NCCNC(=O)C2CCCNC2=O)cc1 (centres undefined) | -2.4% |
| NNC(=O)COc1cccc(C(F)(F)F)c1 | -3.83% |
| CC(C)CC(=O)C(=O)O | 1.46% and 3.24% |
| O=C(COC(=O)c1cccc(-n2cnnn2)c1)c1ccc(F)cc1 | -2.74% |
| Cc1ccccc1-c1cccc([C@@H]2C[C@H]3[C@H](CON3C)CN2S(=O)(=O)c2ccccc2C)c1 | -6.53% |
| Cc1ccc(S(=O)(=O)N2CCOCC2)cc1NC(=O)CSc1ccccn1 | -3.06% |
| COc1ccccc1CNCC(=O)Nc1cc(S(=O)(=O)N2CCCCCC2)ccc1Cl | 2.82% |
| Cc1ccc(S(=O)(=O)N2CCOCC2)cc1NC(=O)CNCc1ccccc1Cl | -1.72% |
| O=C(CNCc1ccncc1)Nc1cc(S(=O)(=O)N2CCCCC2)ccc1Cl | -4.7% |
| CS(=O)(=O)c1ccc(-c2cccc(NC(=O)COc3ccc(Cl)cc3)c2)nn1 | 7.16% |
| Fc1ccc(Oc2nccc(-c3ccc(Cl)cc3)n2)cc1 | -2.98% |
| CCN(C[C@H]1N[C@@](CC)(C(=O)OC)[C@H]2C(=O)N(Cc3ccccc3)C(=O)[C@@H]12)C(=O)C1CCCCC1 | -2.32% |
| O=C(NNC(=O)c1ccccc1Br)c1ccc2nc[nH]c2c1 | 22.1% |
| CCOC(=O)C1(CC)NC(c2ccc(N(C)C)cc2)C2C(=O)N(C)C(=O)C21 (centres undefined) | 9.29% |
| COc1ccc2c(c1)-c1c(ssc1=S)C(C)(C)N2S(=O)(=O)c1ccc(C)cc1 | 17.8% |

| Structure (SMILES) | inhibition |
| --- | --- |
| CCOc1ccc2c(c1)-c1c(ssc1=S)C(C)(C)N2C(=O)c1ccco1 | 1.84% |
| CCN(CC(=O)Nc1c(F)cccc1F)C(=O)CSc1ccccc1 | -8.64% |
| COc1cc(N/N=C/c2ccc(N(C)C)cc2)ncn1 | -5.63% |
| COc1ccc(/C=N/Nc2cc(OC)ncn2)cc1 | 3.33% |
| COc1cccc(/C=N/Nc2cc(Cl)nc(C)n2)c1O | -12.7% |
| COc1cccc(/C=N/Nc2c(Cl)cncc2Cl)c1O | 1.36% |
| Oc1ccccc1/C=N/Nc1ccnc(SCc2ccccc2)n1 | -3.79% |
| Clc1ccccc1/C=N/Nc1cc(N2CCOCC2)ncn1 | 17.6% |
| COc1ccc(/C=N/Nc2cc(N3CCOCC3)ncn2)c(OC)c1 | -0.39% |
| Oc1ccccc1/C=N/Nc1cccc2cccnc12 | -0.48% |
| CCN(C(=O)COC(=O)Cc1c[nH]c2ccccc12)C1CCS(=O)(=O)C1 (centres undefined) | 2.01% |
| Cc1ccc(NC(=O)CSc2nc3ccccc3c(=O)[nH]2)cc1[N+](=O)[O-] | 5.04% |
| COc1ccccc1NC(=O)NNC(=O)CCc1ccccc1 | -10.3% |
| COc1ccc(NC(=S)N(CCCN2CCOCC2)Cc2cn(C)c3ccccc23)cc1OC | 2.8% |
| COc1ccc(OCc2nnc(SCc3ccc(C(=O)O)cc3)o2)cc1 | 5.27% |
| O=C(NC1CCCC1)C(c1ccc(F)cc1)N(C(=O)c1csnn1)c1ccccc1F (centres undefined) | -6.01% |
| Cn1cc(CN2CCC(n3nccc3NC(=O)CCCc3ccccc3)CC2)cn1 | -14% |
| COc1ccc(-c2cc(C(=O)NCCN3CCOCC3)c3ccccc3n2)cc1OC | 23% |
| O=C(CSc1nnc(Nc2ccccc2)s1)Nc1cccc(S(=O)(=O)N2CCCCC2)c1 | -4.99% |
